Results on 24 compounds are retold here after the supplement of paper PMC10127200.

Each structure is given as a SMILES string. Where a name gives a salt, the structure may show the parent alone.

What all share (test): Euclidean distance of Cell Painting phenotypic profile (signed KS, 77 features) to DMSO centroid (dimensionless distance); 5 or 10 uM (library dependent); higher = stronger phenotypic change vs DMSO (phenoactivity)
Holding throughout (conditions): 48 h

The subject of experiment [1] is 786-O. Put shortly: (§1)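 Five cancer lines, together with a healthy fibroblast line, received library compounds for 48 h at a library-dependent 10 or 5 uM and 0.1% DMSO final. Harmony then derived 77 features from confocal 20X images (9 fields/well) of the stained cells, scoring each as a signed Kolmogorov-Smirnov statistic against same-plate vehicle wells. After plate-position correction, correlation weighting and replicate averaging at the top dose, phenoactivity was taken as each profile's Euclidean distance to the median vehicle profile.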

Experiment [2] has as its system A549. Put shortly: as §1
The test system of experiment [3] is DU145. The gist of the method: as §1
In experiment [4] the test system is FB. Put shortly: as §1
The subject of experiment [5] is HEPG2. Put shortly:
as §1

Experiment [6] has as its system OVCAR4. The gist of the method:
as §1

On to `CNC(=O)CN1CCC(Oc2cc3c(Nc4cccc(Cl)c4F)ncnc3cc2OC)CC1` [Sapitinib (AZD8931)], for which the Euclidean distance worked out at 1.67 in experiment [1]; 3.03 in experiment [2]; 2.21 in experiment [3]; 2.79 in experiment [4]; 1.18 in experiment [5]; 3.03 in experiment [6].
Regarding `FC(F)(F)C(Cl)Br` (centres undefined) [Halothane], the Euclidean distance in experiment [1] was determined as 0.835; in experiment [2], 0.628; in experiment [3], 0.788; in experiment [4] it was 1; in experiment [5], 0.854; in experiment [6] it was 1.59.
Take `Cc1nnc(SCC2=C(C(=O)O)N3C(=O)[C@@H](NC(=O)Cn4cc(Cl)c(=O)c(Cl)c4)[C@H]3SC2)s1` [Cefazedone]: the Euclidean distance in experiment [1] was determined as 1.36; in experiment [2], 0.841; in experiment [3], 0.667; in experiment [4], 1.16; in experiment [5], 0.733; in experiment [6] it was 0.862.
As to `CCN(CC)CCCC(C)Nc1c2ccc(Cl)cc2nc2ccc(OC)cc12` (centres undefined) [Quinacrine 2HCl], the Euclidean distance came out at 3.59 in experiment [1]; 4.6 in experiment [2]; 2.81 in experiment [3]; 5.56 in experiment [4]; 4.32 in experiment [5]; 3.92 in experiment [6].
Regarding `O=C1CN(/N=C/c2ccc(-c3ccc([N+](=O)[O-])cc3)o2)C(=O)N1` [Dantrolene sodium], the Euclidean distance in experiment [1] turned out to be 0.573; in experiment [2], 0.503; in experiment [3], 1.37; in experiment [4] it was 0.968; in experiment [5] it was 0.758; in experiment [6], 1.01.
On to `C[N+](C)(C)CCOC(=O)CCC(=O)OCC[N+](C)(C)C` [Succinylcholine Chloride Dihydrate], for which the Euclidean distance in experiment [1] is 1.36; in experiment [2], 2.04; in experiment [3], 1.93; in experiment [4], 1.82; in experiment [5], 1.34; in experiment [6] it was 1.91.
Turning to `COc1c(N2CCNC(C)C2)c(F)cc2c(=O)c(C(=O)O)cn(C3CC3)c12` (centres undefined) [Gatifloxacin], the Euclidean distance in experiment [1] was 0.648; in experiment [2], 0.598; in experiment [3] it was 0.774; in experiment [4] it was 0.851; in experiment [5] it was 0.876; in experiment [6] it was 1.07.
Regarding `CCOC(=O)C1=C(C)NC(C)=C(C(=O)OC)C1c1cccc([N+](=O)[O-])c1` (centres undefined) [Nitrendipine], the Euclidean distance was found to be 1 in experiment [1]; 0.871 in experiment [2]; 0.908 in experiment [3]; 1.33 in experiment [4]; 0.709 in experiment [5]; 0.934 in experiment [6].
Turning to `C#Cc1cccc(Nc2ncnc3cc(OCCOC)c(OCCO)cc23)c1`, the Euclidean distance in experiment [1] came out at 1.88; in experiment [2] it was 1.49; in experiment [3], 1.82; in experiment [4] it was 2.87; in experiment [5], 1.07; in experiment [6], 2.03.
With `Cn1cc(-c2ccc3nnc(Sc4ccc5ncccc5c4)n3n2)cn1`, the Euclidean distance came to 1.56 in experiment [1]; 2.02 in experiment [2]; 1.64 in experiment [3]; 0.87 in experiment [4]; 0.766 in experiment [5]; 0.987 in experiment [6].
Consider `Cc1ncc(C[n+]2csc(CCO)c2C)c(N)n1` [Thiamine HCl (Vitamin B1)], for which the Euclidean distance was found to be 1.43 in experiment [1]; 0.642 in experiment [2]; 0.753 in experiment [3]; 0.562 in experiment [4]; 1.12 in experiment [5]; 1.21 in experiment [6].
With `COC(=O)c1cc(OC)c2c(c1-c1c(CO)cc(OC)c3c1OCO3)OCO2` [Bicyclol], the Euclidean distance in experiment [1] is 1.47; in experiment [2], 0.509; in experiment [3] it was 2.55; in experiment [4], 0.898; in experiment [5], 1.1; in experiment [6], 1.06.
As for `N[C@@H](Cc1cc(I)c(Oc2ccc(O)c(I)c2)c(I)c1)C(=O)O` [Triiodothyronine], the Euclidean distance in experiment [1] was found to be 1.04; in experiment [2], 1.57; in experiment [3], 1.08; in experiment [4] it was 0.968; in experiment [5], 0.865; in experiment [6], 1.58.
On to `Cc1cc(C(C)(C)C)cc(C)c1CC1=NCCN1` [Xylometazoline HCl], for which the Euclidean distance in experiment [1] was 0.708; in experiment [2], 0.547; in experiment [3], 0.707; in experiment [4], 0.795; in experiment [5] it was 0.707; in experiment [6], 0.903.
Turning to `CCC[C@H](NC(=O)[C@@H]1[C@H]2CCC[C@H]2CN1C(=O)[C@@H](NC(=O)[C@@H](NC(=O)c1cnccn1)C1CCCCC1)C(C)(C)C)C(=O)C(=O)NC1CC1` [Telaprevir (VX-950)], the Euclidean distance in experiment [1] turned out to be 1.35; in experiment [2], 1.63; in experiment [3], 1.2; in experiment [4], 0.968; in experiment [5], 0.621; in experiment [6], 1.3.
Take `c1ccc([C@H]2CN3CCSC3=N2)cc1` [Levamisole hydrochloride]: the Euclidean distance in experiment [1] amounted to 0.976; in experiment [2] it was 0.704; in experiment [3] it was 1.37; in experiment [4] it was 0.953; in experiment [5], 0.417; in experiment [6], 1.23.
Turning to `C[C@H]1C[C@H]2[C@@H]3CCC4=CC(=O)C=C[C@]4(C)[C@@]3(F)[C@@H](O)C[C@]2(C)[C@@]1(O)C(=O)CO` [Betamethasone], the Euclidean distance in experiment [1] turned out to be 1.28; in experiment [2] it was 2.01; in experiment [3] it was 2.37; in experiment [4] it was 1.68; in experiment [5], 0.663; in experiment [6] it was 2.
As to `COc1cc(CCc2cc(NC(=O)c3ccc(N4CC(C)NC(C)C4)cc3)n[nH]2)cc(OC)c1` (centres undefined), the Euclidean distance in experiment [1] stood at 1.7; in experiment [2] it was 1.94; in experiment [3], 1.5; in experiment [4] it was 3.59; in experiment [5], 2.79; in experiment [6], 1.46.
In the case of `CNCCC(Oc1ccc(C(F)(F)F)cc1)c1ccccc1` (centres undefined) [Fluoxetine HCl], the Euclidean distance in experiment [1] was found to be 0.84; in experiment [2], 1.16; in experiment [3] it was 1.21; in experiment [4], 1.78; in experiment [5] it was 1.35; in experiment [6], 1.71.
`Cn1cc(-c2nc(N[C@@H]3CCCC[C@@H]3N)c(F)c3c2C(=O)NC3)cn1`: the Euclidean distance in experiment [1] turned out to be 2.54; in experiment [2], 2.93; in experiment [3], 2.88; in experiment [4], 2.99; in experiment [5], 1.85; in experiment [6], 2.99.
`CCC(NC(C)C)C(O)c1ccc(O)c2[nH]c(=O)ccc12` (centres undefined) [Procaterol HCl]: the Euclidean distance worked out at 1.23 in experiment [1]; 1.55 in experiment [2]; 0.791 in experiment [3]; 0.891 in experiment [4]; 2.17 in experiment [5]; 1.67 in experiment [6].
For the compound `CCCc1cc(C)[nH]c(=O)c1CNC(=O)c1cc(-c2ccc(N3CCN(C(C)C)CC3)nc2)cc2c1cnn2C(C)C`, the Euclidean distance in experiment [1] was determined as 1.57; in experiment [2] it was 1.62; in experiment [3], 1.42; in experiment [4], 2.34; in experiment [5], 1.03; in experiment [6], 1.18.
On to `CCN(CC)CCOCCOC(=O)C1(c2ccccc2)CCCC1` [Pentoxyverine Citrate], for which the Euclidean distance in experiment [1] is 0.795; in experiment [2] it was 0.55; in experiment [3], 0.661; in experiment [4] it was 0.588; in experiment [5], 0.353; in experiment [6] it was 0.939.
As to `O=C(Nc1cccc2cccnc12)c1ccc(N2C(=O)[C@@H]3[C@H](C2=O)[C@@H]2C=C[C@H]3C2)cc1` [IWR-1-endo], the Euclidean distance in experiment [1] was 1; in experiment [2] it was 1.06; in experiment [3], 1.39; in experiment [4], 1.64; in experiment [5], 1.53; in experiment [6], 1.54.
